Consider 36 compounds from PubChem BioAssay.

This assay is described as follows: compound binding in COS7 lysate, probe aLAP1, primary screen, cell lysate, small-molecule microarray (AID 1124).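 Further: lysate comes from COS7 cells expressing LAP1 and is applied at 0.3 µg/mL; score merges spot fluorescence near 667 nm with signal-to-noise over triplicate slides.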 The note with it: probe aLAP1, fluorescence, higher = more signal.
For the compound `CN1C(=O)C2C=CC(C(O)C#Cc3ccccc3)N(Nc3ccccc3)C2C1=O` (stereo unspecified), the composite z-score stood at 0.553.

Compound `CN(C)c1ccc(C(O)C2C=CC3C(=O)N(c4ccccc4)C(=O)C3N2Nc2ccc([N+](=O)[O-])cc2)cc1` (stereo unspecified) showed a composite z-score of 0.15.

Regarding `CN(C)C(=O)[C@@]1(Cc2ccccc2CN=[N+]=[N-])N=C(c2ccc(OCCCO)cc2)O[C@H]1c1ccccc1CN=[N+]=[N-]`, the composite z-score was found to be 0.15.

The compound `O=C1OCC=C[C@H]2OC34C=CCN(Cn5nnc6ccccc65)C(=O)[C@H]3N(CCCO)C(=O)[C@@H]4[C@@H]12` (stereo partly specified) displayed a composite z-score of -0.124.

As for `C[N+](C)(C)CCCCCCNC(=O)[C@H]1C[C@H]2C(=O)N[C@@H](Cc3ccccc3)C(=O)N2[C@H]1c1ccc(O)cc1`, the composite z-score worked out at 0.0686.

In turn, `COCCOC(=O)N1C(=O)[C@@]2(c3cc(C#CCCO)ccc31)[C@H](C(=O)Nc1nc3ccccc3s1)[C@H]1C(=O)O[C@H](c3ccccc3)[C@H](c3ccccc3)N1[C@@H]2c1ccccc1OCCO` came in with a composite z-score of 0.627.

For the compound `COc1cc2c(cc1OC)CN(C(=O)[C@@H]1[C@H]3C(=O)O[C@H](c4ccccc4)[C@H](c4ccccc4)N3[C@H](c3ccc(OCCO)cc3)[C@@]13C(=O)Nc1ccc(C#CC4(O)CCCCCC4)cc13)CC2`, the composite z-score was 0.514.

As to `COc1cc(CO)cc(I)c1O[C@H]1C=C(C(=O)NCCO)C[C@@H](NCc2ccc(F)cc2)[C@@H]1O`, the composite z-score was found to be 0.205.

Compound `[N-]=[N+]=NCc1ccccc1C[C@@]1(C(=O)NCc2ccccc2)N=C(c2ccc(OCCCO)cc2)O[C@@H]1c1ccccc1N=[N+]=[N-]` had a composite z-score of 0.472.

The compound `O=C(CS)NCCCCCNC(=O)[C@@H]1C[C@@H]2C(=O)N3CCC[C@H]3C(=O)N2[C@@H]1c1cccc(OCCO)c1` came in with a composite z-score of 0.503.

`C=C(C)c1cc2c(c(CCCCCC)n1)[Si](C(C)C)(C(C)C)OC2`: the composite z-score is -0.603.

`CCCCC(O)C1C=CC2C(=O)N(c3ccccc3)C(=O)C2N1Nc1ccc(C(C)C)cc1` (stereo unspecified): the composite z-score came out at 0.201.

In the case of `COCCOC(=O)N1C(=O)[C@@]2(c3cc(C#CC4=CCCCC4)ccc31)[C@H](c1ccc(OCCO)cc1)N1[C@H](c3ccccc3)[C@H](c3ccccc3)OC(=O)[C@H]1[C@@H]2C(=O)N1CCN(c2ncccn2)CC1`, the composite z-score was 0.677.

`C=C(COC)/C(=C/C[C@H](OC(C)=O)c1ccc(OCCO)cc1)c1cc(C(=O)OC)ccc1OC` yielded a composite z-score of -0.0565.

Turning to `CC1CC/C=C\[C@H]2OC34C=CCN(c5ccc(Cl)cc5)C(=O)[C@H]3N(CCCCCO)C(=O)[C@]4(C)C2C(=O)O1` (stereo partly specified), the composite z-score is -0.3.

The compound `CN1C(=O)C2C=CC(C(O)c3cccc(O)c3)N(Nc3ccccc3)C2C1=O` (stereo unspecified) returned a composite z-score of -0.279.

Compound `O=C1NC(=O)C2C1C=CC(C(O)c1c(F)cccc1Cl)N2Nc1ccc(Cl)cc1Cl` (stereo unspecified) had a composite z-score of 1.12.

As to `COc1ccc([Si](C)(C)[C@@H]2[C@@H](CCO)O[C@]3(C(=O)N(Cc4ccc(N5CCCCC5=O)cc4)c4ccccc43)[C@H]2C)cc1`, the composite z-score amounted to 0.503.

For `C=CCC(OC(C)=O)[C@@H]1[C@@H](N(Cc2cc3ccccc3o2)C(=O)c2ccc(C)cc2)c2cc(OCCCO)ccc2N1C(=O)Cc1ccc(OC)cc1` (stereo partly specified), the composite z-score was determined as 0.128.

`CCOc1cc(C(O)C2C=CC3C(=O)N(C)C(=O)C3N2Nc2ccccc2)ccc1O` (stereo unspecified) registered a composite z-score of -0.438.

In turn, `O=C(CS)NCCCCCCNC(=O)[C@H]1C[C@H]2C(=O)N[C@@H](Cc3ccccc3)C(=O)N2[C@H]1c1ccc(O)cc1` had a composite z-score of 0.871.

Consider `CC(c1ccccc1)C(O)C1C=CC2C(=O)N(c3ccccc3)C(=O)C2N1Nc1ccc([N+](=O)[O-])cc1` (stereo unspecified), for which the composite z-score is 0.0001.

For the compound `COc1ccccc1CN1C(=O)c2ccccc2[C@@]2(Cc3ccccc3N(CC(F)(F)F)C2=O)[C@@H]1c1ccc(CO)cc1`, the composite z-score is 2.4.

Regarding `COC(=O)C(CC#Cc1ccc2c(c1)[C@]1(C(=O)N2)[C@H](C(=O)N2CCN(c3ncccn3)CC2)[C@H]2C(=O)O[C@H](c3ccccc3)[C@H](c3ccccc3)N2[C@@H]1c1ccc(OCCO)cc1)C(=O)OC`, the composite z-score is -0.192.

The compound `[N-]=[N+]=Nc1ccccc1[C@@H]1OC(c2ccc(OCCCO)cc2)=N[C@]1(Cc1ccccc1)C(=O)NCC(O)CO` (stereo partly specified) yielded a composite z-score of 1.14.

In turn, `Cc1cc(C)c(C(O)C2C=CC3C(=O)NC(=O)C3N2Nc2ccc(Cl)cc2Cl)c(C)c1` (stereo unspecified) had a composite z-score of 0.772.

`COC(=O)c1c2oc(c1C(=O)OC)C(=O)N(Cc1ccccc1)Cc1cn(nn1)C[C@H](Cc1ccccc1)NC(=O)N[C@H](CO)CC2` displayed a composite z-score of 0.487.

For `C=CCNC(=O)[C@H]1[C@@H]2C(=O)O[C@@H](c3ccccc3)[C@@H](c3ccccc3)N2[C@@H](c2ccc(O)cc2)[C@]12C(=O)N(C(=O)OCCOC)c1ccccc12`, the composite z-score stood at 0.701.

In the case of `O=C1C=C(c2ccccc2)C(=O)c2ccc([C@H]3Oc4ccccc4S(=O)(=O)N4CCC[C@@H]34)cc21`, the composite z-score is -0.534.

`Cc1ccc(S[C@]2(C(=O)NCC(F)(F)F)CC(=O)N(C3CCCCC3)[C@@H]2c2ccc(CO)cc2I)cc1` yielded a composite z-score of 0.159.

Consider `COc1ccc(C#Cc2ccc3c(c2)[C@]2(C(=O)N3)[C@H](c3ccc(O)cc3)N3[C@H](c4ccccc4)[C@H](c4ccccc4)OC(=O)[C@H]3[C@@H]2C(=O)O)cc1`, for which the composite z-score turned out to be 0.483.

The compound `COC(=O)[C@@]1(Cc2ccc(OC)cc2)[C@@H]2C(=CC(=O)[C@H]2CC(=O)C(=O)N(C)C)CN1C(=O)c1ccccc1` yielded a composite z-score of 0.536.

Consider `CCOC(=O)c1ccc(NC(=O)O[C@H]2[C@H](OC(=O)Nc3ccc4c(c3)OCO4)[C@H](OC(=O)Nc3ccc4c(c3)OCO4)[C@@H](OC)O[C@@H]2CO)cc1`, for which the composite z-score worked out at 0.551.

On to `C=CCN1Cc2ccccc2[C@H]2OC(c3ccc(OCCCO)cc3)=N[C@@]2(CC=C)C1=O`, for which the composite z-score came to 0.373.

The compound `CN(C)CCCNC(=O)[C@@]1(C)c2ccccc2C(=O)N(Cc2ccccc2)[C@H]1c1ccc(CO)cc1` displayed a composite z-score of -0.39.

For the compound `CCCCCCCCCCC(O)C1C=CC2C(=O)N(C)C(=O)C2N1NC(=O)OC(C)(C)C` (stereo unspecified), the composite z-score is -0.45.
